Assay [1] can be described thus: qHTS assay to identify aromatase inhibitors - cell viability counter screen (AID 743084).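 Further: cells stimulated with testosterone during compound exposure; nearly all actives have a fitted effect of over 55% in size.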 Background: Quantitative high-throughput screening tests each substance at several concentrations.
Assay [2] deals with Aryl hydrocarbon receptor (Homo sapiens) (UniProt P35869). As to the kind of experiment: qHTS assay to identify small molecule that activate the aryl hydrocarbon receptor (AhR) signaling pathway (AID 743085).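 Further: HG2L7.5c1 human HepG2 liver cells with stably integrated DRE-driven firefly reporter; series mostly up to about 70 µM; nearly all actives have a fitted effect of over 15% in size.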 Put shortly: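 Measured in HG2L7.5c1 cells: CellTiter-Fluor signal (30 min incubation, 37C) for viability, then luciferase luminescence (30 min, room temperature). Compound contact time was 24 h at 37C, following a 5 h pre-incubation.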
Chain of Aryl hydrocarbon receptor (Homo sapiens) (P35869 whole entry, looked up): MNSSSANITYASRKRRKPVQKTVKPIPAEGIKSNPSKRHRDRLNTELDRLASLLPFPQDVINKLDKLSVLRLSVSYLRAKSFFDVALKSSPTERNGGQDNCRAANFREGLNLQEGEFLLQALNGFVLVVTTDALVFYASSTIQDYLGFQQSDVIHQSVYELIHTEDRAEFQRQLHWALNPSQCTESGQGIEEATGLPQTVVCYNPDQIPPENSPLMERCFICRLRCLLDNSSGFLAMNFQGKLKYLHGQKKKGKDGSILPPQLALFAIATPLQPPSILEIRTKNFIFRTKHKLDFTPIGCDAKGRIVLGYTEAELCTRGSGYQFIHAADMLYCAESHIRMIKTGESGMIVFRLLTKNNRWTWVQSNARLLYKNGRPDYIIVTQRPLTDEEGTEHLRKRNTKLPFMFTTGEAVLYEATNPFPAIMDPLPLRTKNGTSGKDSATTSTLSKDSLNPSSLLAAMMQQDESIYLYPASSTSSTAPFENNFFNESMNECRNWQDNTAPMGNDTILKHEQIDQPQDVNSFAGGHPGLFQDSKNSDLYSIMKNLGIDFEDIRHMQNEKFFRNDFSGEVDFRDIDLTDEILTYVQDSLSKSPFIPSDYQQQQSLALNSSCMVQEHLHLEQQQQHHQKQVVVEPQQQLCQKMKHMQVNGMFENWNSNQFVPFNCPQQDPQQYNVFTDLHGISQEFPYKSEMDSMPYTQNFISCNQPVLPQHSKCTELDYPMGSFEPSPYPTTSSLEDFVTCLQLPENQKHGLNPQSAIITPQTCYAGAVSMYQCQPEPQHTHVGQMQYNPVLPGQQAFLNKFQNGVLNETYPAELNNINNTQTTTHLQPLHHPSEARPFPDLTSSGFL

A short description of assay [3]: qHTS assay to identify small molecule that activate the aryl hydrocarbon receptor (AhR) signaling pathway - cell viability counter screen (AID 743086).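 Further: HepG2 liver cells carrying the AhR DRE luciferase reporter; series mostly up to about 70 µM; nearly all actives have a fitted effect of over 45% in size.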 Put shortly:
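HepG2-AhR-luc (HG2L7.5c1) cells, 4000/well, were preincubated 5 h at 37C, exposed to compound in qHTS format for 24 hr at 37C, then given CellTiter-Fluor for 30 min; viability was read as fluorescence in the reporter wells.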

Assay [4] addresses Peroxisome proliferator-activated receptor gamma (Homo sapiens) (UniProt P37231). Description: qHTS assay to identify small molecule agonists of the peroxisome proliferator-activated receptor gamma (PPARg) signaling pathway (AID 743094; active means well fitted activation curve with a large enough effect in the signal ratio in the repeat runs, not every such curve was filed as active; the % refers to the signal ratio). Put shortly:
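HEK293H PPARg-bla cells, 5 h settle at 37C/5% CO2; compound (DMSO) 17 h, 37C; B/G FRET substrate 1 h RT; fluorescence intensity read-out. qHTS format.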

Assay [5] has the same target. Description: qHTS assay to identify small molecule antagonists of the peroxisome proliferator-activated receptor gamma (PPARg) signaling pathway (AID 743191; calls by dose curve; further: series mostly up to about 63 µM; nearly all actives have a fitted effect of over 30% in size). The gist of the method:
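GeneBLAzer PPARg UAS-bla HEK293H cells carrying a UAS-driven beta-lactamase reporter were plated at 3000 cells/well, preincubated 5 h at 37C, then given compound for 17 h at 37C; LiveBLAzer B/G FRET substrate was read after 1 h at room temperature.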

Assay [6] can be described thus: qHTS assay to identify small molecule antagonists of the peroxisome proliferator-activated receptor gamma (PPARg) signaling pathway - cell viability counter screen (AID 743194). Further: nearly all actives have a fitted effect of over 55% in size. Put shortly:
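PPARg-UAS-bla HEK293H cells were plated, rested 5 h at 37 C, then treated with compounds plus rosiglitazone (50 nM final) for 17 h at 37 C; viability was then read by CellTiter-Glo luminescence after 30 min at room temperature.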

A short description of assay [7]: qHTS assay for small molecule agonists of the antioxidant response element (ARE) signaling pathway (AID 743202; active means well fitted activation curve with a large enough effect in the signal ratio in the repeat runs, not every such curve was filed as active; the % refers to the signal ratio; further: potency means the concentration at half of the fitted maximal effect). Put shortly:
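Following a 16 h, 37 C exposure of reporter HepG2 cells (ARE-driven beta-lactamase, 2,000 cells/well) to compounds, FRET substrate was applied for 2 h at room temperature and fluorescence intensity recorded.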

Assay [8] can be described thus: qHTS assay for small molecule agonists of the antioxidant response element (ARE) signaling pathway - cell viability counter screen (AID 743203; calls by dose curve; further: nearly all actives have a fitted effect of over 55% in size). The gist of the method: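 Luminescence read-out (CellTiter-Glo, 30 min at room temperature) measured cell viability in the same wells as the ARE beta-lactamase reporter. HepG2 ARE-bla cells were treated with compounds for 16 hrs at 37C/5% CO2.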

A short description of assay [9]: qHTS assay for small molecule activators of the heat shock response signaling pathway - cell viability counter screen (AID 743209). Further: nearly all actives have a fitted effect of over 50% in size. Put shortly: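 HSE-bla HeLa; 1500 cells/well; overnight 37 C, 5% CO2; compound 5 h 37 C; LiveBLAzer B/G substrate 2.5 h RT; CellTiter-Glo 30 min RT; luminescence.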
Assay [10] in a line: qHTS assay for small molecule activators of the heat shock response signaling pathway (AID 743210; active means well fitted activation curve with a large enough effect in the signal ratio in the repeat runs, with a control signal flat, not every such curve was filed as active; the % refers to the signal ratio; further: series mostly up to about 63 µM). The gist of the method:
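Heat shock element–beta-lactamase HeLa reporter cells; qHTS with compounds for 5 h at 37 C; detection by FRET substrate fluorescence after 2.5 h at RT.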

A short description of assay [11]: qHTS assay to identify small molecule agonists of the peroxisome proliferator-activated receptor delta (PPARd) signaling pathway - cell viability counter screen (AID 743211). Further: nearly all actives have a fitted effect of over 55% in size. The gist of the method:
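Following 5 h plating at 37 C and 5% CO2, PPARd UAS-bla HEK293H cells took up test compounds for 17 h. Viability was quantified by luminescence 30 min after CellTiter-Glo addition at room temperature.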

In assay [12] the target is Peroxisome proliferator-activated receptor delta (Homo sapiens) (UniProt Q03181). As to the kind of experiment: qHTS assay to identify small molecule agonists of the peroxisome proliferator-activated receptor delta (PPARd) signaling pathway (AID 743212; calls by dose curve). Put shortly:
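Beta-lactamase reporter read by fluorescence (LiveBLAzer B/G FRET, 2 h, room temperature). Test agents, in DMSO, incubated at 37 C with PPARd-bla HEK293H cells.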

A short description of assay [13]: qHTS assay to identify small molecule antagonists of the peroxisome proliferator-activated receptor delta (PPARd) signaling pathway - cell viability counter screen (AID 743213). Further: nearly all actives have a fitted effect of over 50% in size. The gist of the method: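 PPARd-bla HEK293H cells were treated with compounds plus agonist L165041 (300 nM final) for 17 h at 37 C. Viability was then read in the same wells by CellTiter-Glo luminescence after 30 min at room temperature.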

The target of assay [14] is Peroxisome proliferator-activated receptor delta (Homo sapiens) (UniProt Q03181). Description: qHTS assay to identify small molecule antagonists of the peroxisome proliferator-activated receptor delta (PPARd) signaling pathway (AID 743215; active means well fitted inhibition curve with a large enough effect in the signal ratio in the repeat runs, not every such curve was filed as active; the % refers to the signal ratio;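 further: cells stimulated with agonist L165041 at 300 nM final during compound exposure; series mostly up to about 62 µM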). The gist of the method: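 HEK293H GeneBLAzer PPARd UAS-bla reporter cells; cpd + L165041 300 nM final, 17 h 37 C; LiveBLAzer B/G FRET substrate 2 h RT; fluorescence intensity read-out. Antagonist mode.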
Chain of Peroxisome proliferator-activated receptor delta (Homo sapiens) (Q03181 whole entry, looked up): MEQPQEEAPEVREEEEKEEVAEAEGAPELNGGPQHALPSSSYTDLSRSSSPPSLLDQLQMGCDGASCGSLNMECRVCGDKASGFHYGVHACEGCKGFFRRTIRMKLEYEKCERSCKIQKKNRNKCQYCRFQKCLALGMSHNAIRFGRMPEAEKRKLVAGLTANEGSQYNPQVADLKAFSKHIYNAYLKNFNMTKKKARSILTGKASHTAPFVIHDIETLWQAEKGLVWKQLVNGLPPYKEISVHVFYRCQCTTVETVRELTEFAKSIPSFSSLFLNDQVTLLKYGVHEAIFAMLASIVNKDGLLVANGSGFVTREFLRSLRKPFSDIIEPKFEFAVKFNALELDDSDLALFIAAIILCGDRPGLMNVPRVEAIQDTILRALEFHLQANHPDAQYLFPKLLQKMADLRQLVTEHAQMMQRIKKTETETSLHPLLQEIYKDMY

A short description of assay [15]: qHTS assay to identify small molecule agonists of the farnesoid-X-receptor (FXR) signaling pathway - cell viability counter screen (AID 743218). Further: nearly all actives have a fitted effect of over 45% in size. Put shortly:
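Luminescence from CellTiter-Glo, read after 30 min at RT, reports viability of GeneBLAzer FXR-UAS-bla HEK 293T cells treated 16 h with compounds in the wells used for the beta-lactamase reporter.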

Assay [16] can be described thus: qHTS assay to identify small molecule antagonists of the farnesoid-X-receptor (FXR) signaling pathway - cell viability counter screen (AID 743221; active means well fitted cell-killing curve with a large enough effect in the repeat runs, not every such curve was filed as active; further: nearly all actives have a fitted effect of over 50% in size). The gist of the method:
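Compound effects on cell number were measured as CellTiter-Glo luminescence in HEK 293T cells expressing FXR-UAS-bla, after 16 h at 37 C with 50 uM CDCA (final).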

Assay [17] concerns the target Vitamin D3 receptor (Homo sapiens) (UniProt P11473). As to the kind of experiment: qHTS assay to identify small molecule agonists of the vitamin D receptor (VDR) signaling pathway (AID 743222; calls by dose curve). The gist of the method: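 Beta-lactamase reporter readout (LiveBLAzer B/G FRET, 2 h RT) in VDR-bla cells after 16 h compound treatment at 37C, 5% CO2; cells pre-incubated 4 h before pin transfer of DMSO solutions.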

For assay [18] the target is unchanged. As to the kind of experiment: qHTS assay to identify small molecule antagonists of the vitamin D receptor (VDR) signaling pathway (AID 743223; active means well fitted inhibition curve with a large enough effect in the signal ratio in the repeat runs, not every such curve was filed as active; the % refers to the signal ratio). Put shortly:
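Beta-lactamase activity in VDR-bla cells is measured by FRET substrate fluorescence (2 h, room temperature) after cells spend 16 h at 37C with test compound and 3 nM final 1alpha,25-dihydroxyvitamin D3.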

For assay [19], the target named is Bile acid receptor (Homo sapiens) (UniProt Q96RI1). Description: qHTS assay to identify small molecule antagonists of the farnesoid-X-receptor (FXR) signaling pathway (AID 743217; active means well fitted inhibition curve with a large enough effect in the signal ratio in the repeat runs, not every such curve was filed as active; the % refers to the signal ratio). Put shortly: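 Read-out: beta-lactamase FRET fluorescence (LiveBLAzer B/G substrate, 2 h, room temperature) in GeneBLAzer FXR-UAS-bla HEK 293T cells. Compounds were co-dosed with 50 uM chenodeoxycholic acid (final) and incubated 16 h at 37 °C.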
Chain of Bile acid receptor (Homo sapiens) (Q96RI1 whole entry, looked up): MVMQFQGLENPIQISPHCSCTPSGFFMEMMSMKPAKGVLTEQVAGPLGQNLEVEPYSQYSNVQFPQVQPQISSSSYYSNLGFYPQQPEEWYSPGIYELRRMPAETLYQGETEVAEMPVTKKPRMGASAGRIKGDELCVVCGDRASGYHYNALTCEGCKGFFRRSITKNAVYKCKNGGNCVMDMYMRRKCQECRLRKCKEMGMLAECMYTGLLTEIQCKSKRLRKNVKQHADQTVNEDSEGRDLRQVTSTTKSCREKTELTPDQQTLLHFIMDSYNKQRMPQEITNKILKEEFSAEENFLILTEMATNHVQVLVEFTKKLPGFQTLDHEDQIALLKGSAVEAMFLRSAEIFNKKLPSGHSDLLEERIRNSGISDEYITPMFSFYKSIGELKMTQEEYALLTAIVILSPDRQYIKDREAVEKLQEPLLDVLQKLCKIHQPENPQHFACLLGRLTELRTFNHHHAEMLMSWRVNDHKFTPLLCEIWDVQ

For assay [20] the target is unchanged. As to the kind of experiment: qHTS assay to identify small molecule agonists of the farnesoid-X-receptor (FXR) signaling pathway (AID 743220; active means well fitted activation curve with a large enough effect in the signal ratio in the repeat runs, not every such curve was filed as active; the % refers to the signal ratio). Put shortly:
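FXR-UAS-bla HEK 293T cells carrying a UAS-driven beta-lactamase reporter were plated for 5 h at 37C/5% CO2, then exposed to DMSO-dissolved Tox21 10K compounds for 16 h at 37C. A LiveBLAzer B/G FRET substrate was loaded for 2 h at room temperature before fluorescence reading.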

Where “and” joins values, the source holds several entries; their conditions need not be identical. Equal values may be shown once. Inconclusive results are not listed. Some compounds were tested as several samples or in several runs, with calls that do not always agree. Calls of active or inactive are those of the source. Unless noted, the call rests on the fitted dose curve; in most records, active means well fitted curve in the direction sought with a large enough effect in the repeat runs; inconclusive means weak or mixed curves; inactive means no such curve, though single readings can be large; an effect the other way counts as inactive or inconclusive.

This note sets out measurements from PubChem BioAssay (Tox21).

Chain of Vitamin D3 receptor (Homo sapiens) (P11473 whole entry, looked up): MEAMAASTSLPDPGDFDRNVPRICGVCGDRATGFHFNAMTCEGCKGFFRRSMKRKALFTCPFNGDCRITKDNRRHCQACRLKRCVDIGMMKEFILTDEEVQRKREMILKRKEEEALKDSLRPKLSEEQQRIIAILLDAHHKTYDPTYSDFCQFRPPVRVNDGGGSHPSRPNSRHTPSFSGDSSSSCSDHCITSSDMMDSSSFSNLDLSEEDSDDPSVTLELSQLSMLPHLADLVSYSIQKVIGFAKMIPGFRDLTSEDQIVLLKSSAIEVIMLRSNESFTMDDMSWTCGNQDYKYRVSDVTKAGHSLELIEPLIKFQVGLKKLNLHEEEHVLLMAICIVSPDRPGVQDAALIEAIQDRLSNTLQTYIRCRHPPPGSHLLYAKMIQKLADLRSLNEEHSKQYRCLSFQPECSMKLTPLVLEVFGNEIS
Chain of Peroxisome proliferator-activated receptor gamma (Homo sapiens) (P37231 whole entry, looked up): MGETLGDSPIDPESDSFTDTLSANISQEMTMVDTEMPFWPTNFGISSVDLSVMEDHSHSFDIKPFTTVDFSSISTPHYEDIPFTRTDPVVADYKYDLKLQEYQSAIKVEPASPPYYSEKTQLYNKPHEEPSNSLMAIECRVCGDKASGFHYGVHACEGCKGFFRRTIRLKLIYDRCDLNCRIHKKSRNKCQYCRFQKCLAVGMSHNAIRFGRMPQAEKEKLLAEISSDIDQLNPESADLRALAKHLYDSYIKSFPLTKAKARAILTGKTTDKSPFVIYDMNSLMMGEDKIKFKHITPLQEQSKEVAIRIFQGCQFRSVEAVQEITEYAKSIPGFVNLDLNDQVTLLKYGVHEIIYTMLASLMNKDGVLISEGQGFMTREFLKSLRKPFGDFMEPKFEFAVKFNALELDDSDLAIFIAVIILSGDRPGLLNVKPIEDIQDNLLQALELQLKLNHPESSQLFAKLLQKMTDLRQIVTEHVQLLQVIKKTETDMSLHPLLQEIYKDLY

`NS(=O)(=O)O`: the Potency result in assay [1], in assay [2], in assay [3], in assay [4], in [5] and in assay [6] was “inactive” throughout. Also, the Potency result in [7], in [8], in [9], in assay [11], in assay [12] and in [13] was “inactive” throughout. Also, the Potency result in assay [14], in [15], in assay [16], in [17] and in assay [18] was “inactive” each time. In addition, the result in assay [10] was inactive.
Consider `CCCCCCCC(=O)OCC(COC(=O)CCCCCCC)OC(=O)CCCCCCC`, for which the Potency result in assay [1], in [2], in assay [3], in assay [4], in assay [5] and in assay [6] was “inactive” in each case. The Potency result in assay [7], in assay [8], in assay [9], in assay [11], in assay [12] and in [13] was “inactive” each time. In addition, the Potency entry in assay [14], in [19], in assay [15], in [16], in [17] and in [18] was “inactive” each time. Also, the result in assay [10] and in [20] was inactive.
`Cc1cn([C@H]2C=C[C@@H](CO)O2)c(=O)[nH]c1=O`: the Potency result in assay [1], in assay [2], in [3], in assay [4], in assay [5] and in assay [6] was “inactive” each time. In addition, the Potency entry in assay [7], in assay [8], in assay [9], in assay [11], in assay [12] and in assay [13] was “inactive” each time. For the same compound, the Potency entry in assay [14], in [19], in [15], in assay [16], in assay [17] and in assay [18] was “inactive” each time. The compound was called inactive in assay [10] and in assay [20].
`NC(CO)(CO)CO`: the Potency result in assay [1], in [2], in assay [3], in [4], in assay [5] and in assay [6] was “inactive” each time. In addition, the Potency result in assay [7], in [8], in assay [9], in assay [11], in assay [13] and in assay [15] was “inactive” in each case. In addition, the Potency entry in assay [16], in assay [17] and in [18] was “inactive” throughout. For the same compound, the outcome in assay [10] was inactive.
`F[B-](F)(F)F`: the Potency entry in [1], in assay [2], in assay [3], in [4], in [5] and in assay [6] was “inactive” each time. For the same compound, the Potency entry in [8], in assay [9], in assay [11], in [13], in assay [15] and in assay [16] was “inactive” in each case. Also, the Potency result in assay [17] and in [18] was “inactive” each time. The Potency result in assay [7] was “inactive and 27.6 µM (active)”. Further, the outcome in assay [10] was inactive.
As to `CCOc1ccc(NC(C)=O)cc1`, the Potency entry in assay [1], in [2], in assay [3], in assay [4], in assay [5] and in [6] was “inactive” each time. In addition, the Potency result in assay [7], in assay [8], in assay [9], in assay [11], in assay [13] and in assay [19] was “inactive” each time. Besides, the Potency entry in assay [15], in assay [16], in assay [17] and in assay [18] was “inactive” each time. Also, the compound was classed as inactive in assay [10] and in assay [20].
For the compound `NC(=O)c1cccnc1`, the Potency entry in assay [1], in assay [2], in assay [3], in [4], in assay [5] and in [6] was “inactive” each time. Further, the Potency result in assay [7], in [8], in assay [9], in assay [11], in assay [12] and in [13] was “inactive” in each case. The Potency result in assay [14], in assay [19], in [15], in [16], in [17] and in assay [18] was “inactive” in each case. The result in [10] and in assay [20] was inactive.
